mcGAS lum: mouse cGAS inhibition by luminescence; inhibition, % at 12.5 µM; recombinant cGAS, Kinase-Glo ATP depletion luminescence; Q8C6L5; 160,000 compounds, 0.15% hits; AID 1259399
Target sequence (Q8C6L5 whole entry, looked up): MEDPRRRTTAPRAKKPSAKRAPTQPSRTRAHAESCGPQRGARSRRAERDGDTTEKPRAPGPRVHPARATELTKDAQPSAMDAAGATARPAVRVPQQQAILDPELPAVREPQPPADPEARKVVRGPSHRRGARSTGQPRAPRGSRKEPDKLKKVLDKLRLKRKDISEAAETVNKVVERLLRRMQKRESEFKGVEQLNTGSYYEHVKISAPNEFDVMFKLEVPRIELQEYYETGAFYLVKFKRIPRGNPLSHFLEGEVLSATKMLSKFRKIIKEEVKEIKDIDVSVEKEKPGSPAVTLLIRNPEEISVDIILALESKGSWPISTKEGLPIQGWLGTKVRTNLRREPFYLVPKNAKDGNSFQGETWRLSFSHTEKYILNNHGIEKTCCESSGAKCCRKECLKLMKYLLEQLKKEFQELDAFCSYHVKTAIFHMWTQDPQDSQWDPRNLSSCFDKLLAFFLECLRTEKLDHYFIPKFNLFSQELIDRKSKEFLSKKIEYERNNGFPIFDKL
hcGAS lum: inhibitors of human cGAS; recombinant h-cGAS, ATP depletion, Kinase-Glo luminescence; Q8N884; inhibition, % at 12.5 µM; 290,000 compounds, 0.081% hits
NPYLR7 ag: activates Aedes aegypti NPYLR7 receptor. HEK293T NPYLR7/Galpha15, GCaMP6s calcium fluorescence. activation, % at 10 µM. 270,000 compounds, 0.15% hits. AID 1259423; in the data active = activation above about 40%
Large screens that a line does not name were inactive; ! = repeats disagree. Most compounds without a hit are left out; they make up all but 0.3% or so of the library. Rule as the data show it, unless noted: active = inhibition above about 40%; inactive = the rest.

CSc1cccc(CN2CCN(Cc3cccs3)C(CCO)C2)c1 (configuration not stated)	none
O=c1[nH][nH]c2c1CCN(Cc1cc3n(n1)CCNC3)CC2	none
O=C(N[C@@H]1CCCCC1NC(=O)C1CCCN(C(=O)c2ccccc2F)C1)c1ccc(F)cc1 (some centres not stated)	none
CCCCCCCCCCCCNC(=O)c1c(O)c2ccccc2[nH]c1=O	hcGAS lum 45
O=c1c(-c2ccc(O)cc2)coc2cc(O)cc(O)c12	none
O=C(O)CN1C(=O)/C(=C\c2ccc(I)cc2)SC1=S	none
CCN(CC)C(=O)CSc1nnc(SC(C)C#N)s1 (configuration not stated)	none (no result: mcGAS lum)
Cc1ccc(Nc2nc(NCCN(C)C)nc3nccnc23)c(C)c1	none (no result: mcGAS lum)
CN(C)Cc1ccccc1Cc1ccccc1	none (no result: mcGAS lum)
N#CC1C(=N)SC(=N)C(C#N)C1c1cccc(F)c1 (configuration not stated)	mcGAS lum 45, hcGAS lum 54, NPYLR7 ag 97
COC(=O)Cn1c(CN2CCN(Cc3ccccc3)CC2)nc2c1c(=O)n(C)c(=O)n2C	none (no result: mcGAS lum)
COc1cccc(OC)c1OCCCOc1ccc(Br)cc1Cl	none (no result: mcGAS lum)
N#CC1C(=N)SC(=N)C(C#N)C1c1ccc(Cl)cc1Cl (configuration not stated)	NPYLR7 ag 164 (no result: mcGAS lum)
O=C(O)CSc1ccc2c3c(cccc13)C(=O)c1ccccc1-2	mcGAS lum 66, hcGAS lum 76, NPYLR7 ag 94
CCCc1[nH]n(-c2cccc(Cl)c2)c(=O)c1/C=C1\NC(=O)N(Cc2ccc(C)cc2)C1=O	none
Cn1cc(S(=O)(=O)Nc2ccc(N3CCCC3)c(Cl)c2)cn1	none (no result: mcGAS lum)
COc1ccc(NC(C(=O)N2CCCCC2)c2ccccc2)cn1 (configuration not stated)	none (no result: mcGAS lum)
CC(C)(C)c1ccc(S(=O)(=O)Nc2cc(Sc3ncn[nH]3)c(O)c3ccccc23)cc1	none
COc1ccccc1OCCCOc1ccc(Br)cc1Cl	NPYLR7 ag 59.8 (no result: mcGAS lum)
N#CC1C(=N)SC(=N)C(C#N)C1c1cccc(Cl)c1Cl (configuration not stated)	none
COCCCn1c(SCc2ccc(CC(=O)OCC(=O)c3ccccc3)cc2)nnc1-c1cc(-c2ccccc2)nc2ccccc12	none
O=C1NC(=S)NC(=O)C1=Cc1ccc(-c2cc([N+](=O)[O-])ccc2O)o1	mcGAS lum 42, hcGAS lum 51
COC(=O)C1CCN(C(=O)Cn2cc(C(F)(F)F)cc(Cl)c2=O)CC1	none (no result: mcGAS lum)
N#CC1C(=N)SC(=N)C(C#N)C1c1ccccc1I (configuration not stated)	none (no result: mcGAS lum)
Nc1c(S(=O)(=O)O)cc(Nc2ccc(Nc3nc(Cl)nc(Nc4ccc(S(=O)(=O)O)cc4)n3)c(S(=O)(=O)O)c2)c2c1C(=O)c1ccccc1C2=O	mcGAS lum 67.0
CN(Cc1ccccc1)c1nc(CCN)nc2ccccc12	hcGAS lum 47
O=S(=O)(Nc1cc(Sc2ncn[nH]2)c(O)c2ccccc12)c1ccc(Br)cc1	mcGAS lum 44
COCCn1c(O)c(C(C)=NC2CCCCCC2)c(=O)[nH]c1=S	none (no result: mcGAS lum)
CCCOC1CCCN(C(=O)Cc2ccccc2)C1 (configuration not stated)	none (no result: mcGAS lum)
Cc1ccc(C=C(C#N)S(=O)(=O)c2ccc(Br)cc2)o1	none (no result: mcGAS lum)
COc1ccc(C(=O)Nc2ccnn2C(C)C)cc1F	none
N#CC1C(=N)Oc2cc(N)ccc2C1c1c(Cl)cccc1Cl (configuration not stated)	NPYLR7 ag 160
CN(C)CCCN(CC1CCN(C2Cc3ccccc3C2)CC1)C(=O)C1CCCC1	none
O=C(CSc1nnc(-c2cccs2)o1)NCCN1C(=O)CSC1=O	none (no result: mcGAS lum)
CCCc1[nH]n(-c2ccc(Cl)c(Cl)c2)c(=O)c1/C=C1\NC(=O)N(Cc2ccc(C)cc2)C1=O	NPYLR7 ag 56
CCCCN(CC(=O)Nc1c(-c2ccccc2)c(C)nn1-c1ccccc1C)S(=O)(=O)c1ccc(F)cc1	NPYLR7 ag 48
COc1cccc(Oc2cc(N3CCN(S(=O)(=O)c4ccc(Cl)cc4)CC3)ncn2)c1	none
Cc1ccc(Nc2nc(Nc3cccc(F)c3)nc3nccnc23)c(C)c1	NPYLR7 ag 51.5 (no result: mcGAS lum)
O=C1CC(c2ccccc2)N(C(=O)Nc2ccc(OC(F)F)cc2)CCN1 (configuration not stated)	none
Cn1c(N)c(S(=O)(=O)Nc2ccc(F)cc2)c(=O)n(C)c1=O	none
O=C1C2C3C=CC(CC3)C2C(=O)N1/N=C\c1cc2c(cc1Br)OCO2 (configuration not stated)	none
C=C(C)C(=O)N1CCC(n2c(=O)oc3c(C)cc(C)cc32)CC1	none
COc1ccc(C)cc1-n1c(SCC(=O)O)nnc1-c1cc(C)nn1C	hcGAS lum 44
Cc1cc(C(F)(F)F)nc(CCNC(=O)Cc2cc(F)ccc2C)n1	none (no result: NPYLR7 ag)
O=c1oc2c(CN3CCN(CCO)CC3)c(O)ccc2cc1-c1nc2ccccc2s1	NPYLR7 ag 65.6 (no result: mcGAS lum)
C=c1[nH]n(-c2ccccc2)c(=O)c1=CC=C1N(C)c2ccccc2C1(C)C	none (no result: mcGAS lum)
O=C(c1cccs1)c1cccs1	none (no result: mcGAS lum)
O=C(O)C1=CC(=C(c2ccc(O)c(C(=O)O)c2)c2ccc(O)c(C(=O)O)c2)C=CC1=O	mcGAS lum 106.3, hcGAS lum 79.7
O=c1c(-c2cc(O)c(O)c(O)c2)coc2cc(O)c(O)c(O)c12	mcGAS lum 82, hcGAS lum 71 (no result: NPYLR7 ag)
O=C(NCCCO)c1c(O)c2ccccc2[nH]c1=O	none (no result: mcGAS lum)
CCCS(=O)(=O)N1CCN=C1SCc1ccccc1C	NPYLR7 ag 44
N=C1/C(=C\c2ccc(Br)o2)C(=O)N=C2SC(Cc3cccs3)=NN12	none (no result: mcGAS lum)
COc1ccc(OC)c(CCNc2nc3cnc(-c4cccc5ccccc45)cc3n2C)c1	NPYLR7 ag 59
CN(Cc1cc(-c2ccccc2)on1)C(=O)CC1NC(=O)c2ccccc21 (configuration not stated)	none (no result: mcGAS lum)
Cc1nccn1CC(C)CNC(=O)N1CCC(C(C)C)CC1 (configuration not stated)	mcGAS lum 68
Nc1ccc(-n2cc(CCO)cn2)cn1	none (no result: mcGAS lum, NPYLR7 ag)
COc1ccccc1C1c2cccn2CCCN1Cc1ccccc1[N+](=O)[O-] (configuration not stated)	hcGAS lum 81
CN(C)C1(CNC(=O)Nc2ccc(N3CCSCC3)c(Cl)c2)CCSC1 (configuration not stated)	none (no result: mcGAS lum)
CCC(Cn1ccnc1)NC(=O)c1cnn2ccccc12 (configuration not stated)	none
Cc1nc(N2CCC(C(N)=O)CC2)nc2c1C(=O)CC(c1ccco1)C2 (configuration not stated)	none (no result: mcGAS lum)
O=C(CC1SC(=NCc2ccco2)NC1=O)Nc1ccc(OC(F)(F)F)cc1 (configuration not stated)	none (no result: mcGAS lum)
COc1ccc2nc(C=Cc3cc(Br)c(O)c(OC)c3)sc2c1	NPYLR7 ag 81 (no result: mcGAS lum)
CCOC(=O)c1c(N=Cc2nc(-c3ccccc3)oc2O)sc(C)c1C	none
Cc1cc(NC(=O)CSc2nc3c(-c4ccccc4)c(C)nn3c(=O)[nH]2)no1	hcGAS lum 46.4
CCOc1ccccc1Nc1nnc(SCC(=O)N(C)C2CCCCC2)s1	none
CCOCCCN(CC(=O)N(Cc1cccn1Cc1ccccc1)C1CCCCC1)S(=O)(=O)/C=C/c1ccccc1	none
Cc1ccc(-n2[nH]c(C(=O)Nc3ccnc4ccnn34)cc2=O)cc1	hcGAS lum 68
O=c1cc(C(F)(F)F)c2ccc(O)cc2o1	NPYLR7 ag 57.3
O=C(c1cc2n(n1)CCN(Cc1cccc(Cl)c1)C2=O)N1CCC(Cc2ccccc2)CC1	none
O=C1C(Sc2ncn[nH]2)=CC(=NS(=O)(=O)c2ccccc2)c2ccccc21	mcGAS lum 50.7
COc1cccc(OC)c1OCc1nc(CN(CC(C)C)C(=O)C2CCCC2)cs1	none

Source: PubChem BioAssay
